The values that follow come from PubChem BioAssay (NCATS).

In assay [1] the target is Transient receptor potential cation channel subfamily V member 1 (Homo sapiens) (UniProt Q8NER1). The assay can be described thus: HTS Assay for Compounds that Act as Enhancers of the Vanilloid Receptor 1 (AID 488979). Put shortly: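 TRPV1 cells loaded with Fluo-8 calcium dye; compound added and Ca2+ signal (ex 480/em 520 nm) followed 3 min, then capsaicin at EC20 added and read 2 more min to detect enhancement.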

The target of assay [2] is Thyrotropin receptor (Homo sapiens) (UniProt P16473). The assay can be described thus: qHTS Assay for Antagonists of the Thyroid Stimulating Hormone Receptor (AID 488980). Further: series mostly up to about 58 µM. The method, boiled down:
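Readout is cAMP by HTRF competition between cellular cAMP and cAMP-d2 for a cryptate-labelled antibody. Antagonism was assessed in TSHR-transfected HEK293 cells stimulated with 4 nM TSH (EC80, final) in the presence of RO 20-1724.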
On the technique in general: Quantitative high-throughput screening tests each substance at several concentrations.

The target in assay [3] is D(1A) dopamine receptor (Homo sapiens) (UniProt P21728). The assay can be described thus: HTS Assay for Allosteric Agonists of the Human D1 Dopamine Receptor: Primary Screen for Agonists (AID 488981). Put shortly: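 Tetracycline-induced HEK293 Trex D1 cells with forced coupling to calcium, loaded with no-wash calcium dye; kinetic fluorescence read 180 s after compound addition for agonism, then a further 180 s after an EC20 dopamine challenge for potentiation.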

Assay [4] can be described thus: Validation screen for small molecules that induce genotoxicity in human embryonic kidney (HEK293T) cells expressing luciferase-tagged ELG1 (AID 493106). Put shortly:
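In this validation screen, increased ELG1-luciferase signal flags compounds causing genetic stress. HEK293T reporter cells are treated 16 hr (37 °C, 5% CO2), developed with ONE-Glo for 30 min at room temperature, and imaged on a CCD-based reader.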

The target in assay [5] is ATPase family AAA domain-containing protein 5 (Homo sapiens) (UniProt Q96QE3). The assay can be described thus: Validation screen for small molecules that inhibit ELG1-dependent DNA repair in human embryonic kidney (HEK293T) cells expressing luciferase-tagged ELG1 (AID 493107).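 Further: cells co-treated with the DNA-damaging agent 5-fluorouridine alongside compound; series mostly up to about 46 µM; inhibitors lower the ELG1-luciferase luminescence signal; nearly all actives have a fitted effect of over 70% in size.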 Put shortly:
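Compounds reducing 5-fluorouridine-driven ELG1-luciferase signal in HEK293T cells were scored; exposure lasted 16 hr at 37 °C with luminescence detected via ONE-Glo.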

Assay [6] is described as follows: Nrf2 qHTS screen for inhibitors: Validation (AID 493153; active means well fitted inhibition curve with a large enough effect in the main read-out, with a control signal flat, not every such curve was filed as active). The following applies: viability change: measured here: cytotoxicity max response. The method, boiled down: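 In this counterscreened reporter format, each well gives two signals: CellTiter-Fluor fluorescence for cytotoxicity and ARE-luciferase luminescence for Nrf2 function. A549 ARE_Fluc cells in 5% FBS OPTI-MEM were exposed to compound titrations for 18-24 h.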

Assay [7] in a line: qHTS for Inhibitors of Cell Surface uPA Generation: Validation Assay (AID 493164).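 Further: RAW 264.7 macrophage cells exposed to compound for 18 h.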 Put shortly:
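Compounds are titrated over seven points (2.45 nM–38.3 uM final) onto pre-plated RAW 264.7 cells and incubated for 18 h. Retained intracellular ATP, measured with ATP-Lite, indicates blocked lethal factor entry.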

The target in assay [8] is Galactokinase (Homo sapiens) (UniProt P51570). Briefly: qHTS Validation Assay for Inhibitors of Human Galactokinase (GALK) (AID 493189). The method, boiled down:
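5 nM GALK / 100 uM galactose / 35 uM ATP, 20 mM HEPES pH8.0, 5 mM MgCl2, 60 mM NaCl, 1 mM DTT, 0.01% BSA (final). RT 1 h; Kinase-Glo Plus luminescence.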

The nature of assay [9]: Validation screen for small molecules that induce DNA re-replication in SW480 colon adenocarcinoma cells (AID 504364). The method, boiled down:
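Hoechst-stained SW480 nuclei, imaged at 405 nm excitation after 48 hr compound exposure, were counted for elevated DNA content as the re-replication signal.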

Assay [10] deals with Peptidyl-prolyl cis-trans isomerase NIMA-interacting 1 (Homo sapiens) (UniProt Q13526). Briefly: qHTS Validation Assay to Find Inhibitors of Pin1 (AID 504536; active means well fitted inhibition curve with a large enough effect in the polarisation, with a control signal flat, not every such curve was filed as active; the % refers to the polarisation). Put shortly: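 Fluorescence polarization competition: compounds (titration) displace HiFluor-488-labeled Pin1-1b peptide from Pin1 (0.3 uM final) in pH 7.5 HEPES buffer with DTT, 10 min at room temperature; %Activity normalized to no-enzyme wells, curves fitted.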

In assay [11] the target is Phosphoglycerate kinase, glycosomal (Trypanosoma brucei brucei) (UniProt P07378). Briefly: qHTS Validation Assay to Find Inhibitors of Phosphoglycerate Kinase (AID 504547). The method, boiled down: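 Compounds are pinned into the substrate/PGK mixture, and GAPDH (100nM final) is added to start the reaction by producing 1,3-BPG. After 60 minutes at room temperature, Kinase-Glo Plus is added and luminescence is measured 10 minutes later.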

Assay [12] deals with phosphoglycerate mutase (Leishmania major) (UniProt Q4Q090). Briefly: qHTS Validation Assay to Find Inhibitors of Phosphoglycerate Mutase (AID 504548). Further: series mostly up to about 58 µM. The method, boiled down:
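Lm PGAM 1.25nM final; 100 mM TEA pH 7.6, 5 mM MgCl2, 0.01% Tween-20; 45 min RT; Kinase-GloPlus, 10 min; end-point luminescence. Enzyme-free wells as negative controls.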

Assay [13] is described as follows: Inducers of the Endoplasmic Reticulum Stress Response (ERSR) in human glioma: Validation (AID 504836). The method, boiled down: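 Stably transfected U87-MG glioma cells carrying a GRP78-based luciferase sensor; 16 h compound incubation. Luminescence end-point read 10 min after Bright-Glo addition at room temperature.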
Assay [14] deals with Ubiquitin carboxyl-terminal hydrolase 1 (Homo sapiens) (UniProt O94782). The assay can be described thus: Inhibitors of USP1/UAF1: Pilot qHTS (AID 504865). Further: nearly all actives have a fitted effect of over 35% in size. Further: potency means the concentration at half of the fitted maximal effect. Put shortly: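 In 50mM HEPES pH 7.8 containing 0.5mM EDTA, 1mM TCEP, 0.1 mg/ml BSA and 0.01% Tween-20, 1nM USP1/UAF1 is exposed to compound for 15 min, then Ub-Rho (150nM final) is added and fluorescence is read over time.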

Assay [15] is described as follows: qHTS for Inhibitors of ATXN expression: Validation of Cytotoxic Assay (AID 588349). The method, boiled down: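 Toxicity of test compounds toward HEK293 cells is scored from cellular ATP content measured by CellTiter Glo. Cells receive titrated doses and incubate 72 hr at 37 degrees C beforehand.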
Assay [16] can be described thus: qHTS for Inhibitors of ATXN expression: Validation (AID 588378). Further: series mostly up to about 57 µM; nearly all actives have a fitted effect of over 75% in size. The method, boiled down:
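Compounds were pinned onto attached HEK293 cells carrying an ATXN2-firefly luciferase construct and incubated 24 hrs at 37 degrees C. Each well then received a fluorescent viability reagent followed by luciferase substrate for end-point luminescence.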

In assay [17] the target is ATP-dependent 6-phosphofructokinase (Trypanosoma brucei brucei) (UniProt O15648). Briefly: qHTS Assay to Find Inhibitors of T. brucei phosphofructokinase: hit validation (AID 492961).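 Further: luminescence reports ADP formed as PFK phosphorylates fructose-6-phosphate with ATP; series mostly up to about 51 µM.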 Put shortly:
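Inhibition of parasite PFK is measured as reduced ADP formation, quantified via luciferase after ATP depletion. Assay used 0.1 mM ATP, 0.5 mM F6P, 1.25 nM enzyme, 45 min incubation.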

The target in assay [18] is DNA dC->dU-editing enzyme APOBEC-3G (Homo sapiens) (UniProt Q9HC16). Briefly: qHTS for inhibitors of Vif-A3G interactions: Validation (AID 588379). Put shortly: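 Yellow fluorescence (Ex 488, Em 500-530) of Vif-coexpressing HeLa A3G-eYFP cells, scanned by Acumen cytometer, reports blocked A3G degradation. Cells plated at 700/well overnight at 37 deg C before compound addition, then a further overnight compound incubation at 37 deg C.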

The structures appear in SMILES notation. “And” between values parts separate entries of the source, which are not always exact repeats. Equal values may be shown once. Inconclusive results are not listed. A call without a number means that no potency is given here. The source made the active and inactive calls. Unless noted, the call rests on the fitted dose curve; in most records, active means well fitted curve in the direction sought with a large enough effect; inconclusive means small, poorly fitted or top-dose-only effect, or another doubt; inactive means no such curve, though single readings can be large; an effect the other way counts as inactive or inconclusive.

Sequence of Ubiquitin carboxyl-terminal hydrolase 1 (Homo sapiens) (O94782 whole entry, looked up): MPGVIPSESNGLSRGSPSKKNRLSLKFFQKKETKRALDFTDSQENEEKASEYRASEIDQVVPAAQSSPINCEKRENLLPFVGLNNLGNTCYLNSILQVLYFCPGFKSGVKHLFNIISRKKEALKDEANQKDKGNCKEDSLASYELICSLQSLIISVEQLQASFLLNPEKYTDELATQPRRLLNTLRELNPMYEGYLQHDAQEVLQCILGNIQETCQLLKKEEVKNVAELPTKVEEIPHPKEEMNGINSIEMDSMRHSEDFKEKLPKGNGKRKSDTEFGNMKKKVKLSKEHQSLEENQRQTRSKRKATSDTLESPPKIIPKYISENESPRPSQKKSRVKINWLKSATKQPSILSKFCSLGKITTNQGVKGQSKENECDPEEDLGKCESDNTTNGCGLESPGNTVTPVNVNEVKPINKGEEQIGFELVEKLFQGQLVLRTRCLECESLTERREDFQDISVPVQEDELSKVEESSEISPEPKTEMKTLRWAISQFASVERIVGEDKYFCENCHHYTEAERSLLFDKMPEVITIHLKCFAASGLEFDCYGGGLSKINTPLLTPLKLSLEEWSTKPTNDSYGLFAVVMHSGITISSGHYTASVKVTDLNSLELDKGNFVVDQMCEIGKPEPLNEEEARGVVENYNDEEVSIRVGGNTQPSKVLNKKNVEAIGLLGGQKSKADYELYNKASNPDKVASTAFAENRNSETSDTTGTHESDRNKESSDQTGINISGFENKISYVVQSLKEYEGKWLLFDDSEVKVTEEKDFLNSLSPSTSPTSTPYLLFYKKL
Sequence of ATP-dependent 6-phosphofructokinase (Trypanosoma brucei brucei) (O15648 whole entry, looked up): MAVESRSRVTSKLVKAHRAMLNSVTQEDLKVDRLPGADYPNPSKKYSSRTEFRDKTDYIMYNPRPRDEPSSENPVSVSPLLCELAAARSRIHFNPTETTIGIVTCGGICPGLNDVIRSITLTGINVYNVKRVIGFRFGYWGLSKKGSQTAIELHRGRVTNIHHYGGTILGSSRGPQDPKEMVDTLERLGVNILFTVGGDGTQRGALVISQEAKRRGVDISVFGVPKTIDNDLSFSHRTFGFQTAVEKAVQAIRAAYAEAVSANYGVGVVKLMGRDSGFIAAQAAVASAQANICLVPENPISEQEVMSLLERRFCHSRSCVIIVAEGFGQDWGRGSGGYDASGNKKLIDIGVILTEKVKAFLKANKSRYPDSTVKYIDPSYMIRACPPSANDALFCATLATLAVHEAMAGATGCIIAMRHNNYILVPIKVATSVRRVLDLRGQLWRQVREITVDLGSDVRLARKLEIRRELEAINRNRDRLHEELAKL
Sequence of Transient receptor potential cation channel subfamily V member 1 (Homo sapiens) (Q8NER1 whole entry, looked up): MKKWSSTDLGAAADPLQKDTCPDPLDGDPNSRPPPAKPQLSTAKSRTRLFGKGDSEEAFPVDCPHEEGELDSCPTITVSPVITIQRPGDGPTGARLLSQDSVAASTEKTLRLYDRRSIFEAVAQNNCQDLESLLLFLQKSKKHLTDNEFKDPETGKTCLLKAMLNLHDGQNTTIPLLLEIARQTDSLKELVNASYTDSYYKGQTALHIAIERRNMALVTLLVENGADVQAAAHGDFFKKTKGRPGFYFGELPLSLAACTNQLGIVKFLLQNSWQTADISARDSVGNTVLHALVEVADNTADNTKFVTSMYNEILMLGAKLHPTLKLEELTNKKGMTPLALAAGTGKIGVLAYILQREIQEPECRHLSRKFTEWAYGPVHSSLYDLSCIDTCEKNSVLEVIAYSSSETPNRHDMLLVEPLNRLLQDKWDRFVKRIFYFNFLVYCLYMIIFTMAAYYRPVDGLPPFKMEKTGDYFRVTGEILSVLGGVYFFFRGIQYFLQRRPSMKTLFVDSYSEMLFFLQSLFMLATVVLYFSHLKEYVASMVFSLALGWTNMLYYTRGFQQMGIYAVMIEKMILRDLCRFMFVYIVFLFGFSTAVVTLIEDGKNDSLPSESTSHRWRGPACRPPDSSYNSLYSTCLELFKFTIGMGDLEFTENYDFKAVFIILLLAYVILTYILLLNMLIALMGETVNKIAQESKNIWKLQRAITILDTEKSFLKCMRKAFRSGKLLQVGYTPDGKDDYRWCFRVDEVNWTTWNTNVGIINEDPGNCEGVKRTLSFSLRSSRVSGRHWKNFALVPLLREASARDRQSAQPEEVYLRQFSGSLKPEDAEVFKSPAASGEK
Sequence of Thyrotropin receptor (Homo sapiens) (P16473 whole entry, looked up): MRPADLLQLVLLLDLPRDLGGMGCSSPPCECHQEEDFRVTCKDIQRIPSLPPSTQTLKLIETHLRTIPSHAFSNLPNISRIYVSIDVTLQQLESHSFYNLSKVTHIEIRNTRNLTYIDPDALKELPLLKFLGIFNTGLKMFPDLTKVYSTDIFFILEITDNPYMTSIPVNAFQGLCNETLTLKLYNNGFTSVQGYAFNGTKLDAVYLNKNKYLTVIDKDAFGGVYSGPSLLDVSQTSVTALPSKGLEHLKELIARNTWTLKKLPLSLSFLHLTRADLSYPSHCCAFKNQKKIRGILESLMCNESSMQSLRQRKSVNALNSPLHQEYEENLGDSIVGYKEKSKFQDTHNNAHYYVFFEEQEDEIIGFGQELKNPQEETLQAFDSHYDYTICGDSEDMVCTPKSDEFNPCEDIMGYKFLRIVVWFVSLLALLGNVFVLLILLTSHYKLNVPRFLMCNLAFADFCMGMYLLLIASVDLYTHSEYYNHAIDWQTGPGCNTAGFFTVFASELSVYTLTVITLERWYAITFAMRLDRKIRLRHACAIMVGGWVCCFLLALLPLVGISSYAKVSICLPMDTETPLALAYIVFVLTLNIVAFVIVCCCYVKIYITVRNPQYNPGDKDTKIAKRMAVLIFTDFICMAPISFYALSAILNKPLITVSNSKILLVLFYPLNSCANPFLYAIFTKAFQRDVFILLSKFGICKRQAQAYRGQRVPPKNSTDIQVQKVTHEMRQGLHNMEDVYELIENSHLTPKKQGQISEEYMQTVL
Sequence of ATPase family AAA domain-containing protein 5 (Homo sapiens) (Q96QE3 whole entry, looked up, the tested form may be a part): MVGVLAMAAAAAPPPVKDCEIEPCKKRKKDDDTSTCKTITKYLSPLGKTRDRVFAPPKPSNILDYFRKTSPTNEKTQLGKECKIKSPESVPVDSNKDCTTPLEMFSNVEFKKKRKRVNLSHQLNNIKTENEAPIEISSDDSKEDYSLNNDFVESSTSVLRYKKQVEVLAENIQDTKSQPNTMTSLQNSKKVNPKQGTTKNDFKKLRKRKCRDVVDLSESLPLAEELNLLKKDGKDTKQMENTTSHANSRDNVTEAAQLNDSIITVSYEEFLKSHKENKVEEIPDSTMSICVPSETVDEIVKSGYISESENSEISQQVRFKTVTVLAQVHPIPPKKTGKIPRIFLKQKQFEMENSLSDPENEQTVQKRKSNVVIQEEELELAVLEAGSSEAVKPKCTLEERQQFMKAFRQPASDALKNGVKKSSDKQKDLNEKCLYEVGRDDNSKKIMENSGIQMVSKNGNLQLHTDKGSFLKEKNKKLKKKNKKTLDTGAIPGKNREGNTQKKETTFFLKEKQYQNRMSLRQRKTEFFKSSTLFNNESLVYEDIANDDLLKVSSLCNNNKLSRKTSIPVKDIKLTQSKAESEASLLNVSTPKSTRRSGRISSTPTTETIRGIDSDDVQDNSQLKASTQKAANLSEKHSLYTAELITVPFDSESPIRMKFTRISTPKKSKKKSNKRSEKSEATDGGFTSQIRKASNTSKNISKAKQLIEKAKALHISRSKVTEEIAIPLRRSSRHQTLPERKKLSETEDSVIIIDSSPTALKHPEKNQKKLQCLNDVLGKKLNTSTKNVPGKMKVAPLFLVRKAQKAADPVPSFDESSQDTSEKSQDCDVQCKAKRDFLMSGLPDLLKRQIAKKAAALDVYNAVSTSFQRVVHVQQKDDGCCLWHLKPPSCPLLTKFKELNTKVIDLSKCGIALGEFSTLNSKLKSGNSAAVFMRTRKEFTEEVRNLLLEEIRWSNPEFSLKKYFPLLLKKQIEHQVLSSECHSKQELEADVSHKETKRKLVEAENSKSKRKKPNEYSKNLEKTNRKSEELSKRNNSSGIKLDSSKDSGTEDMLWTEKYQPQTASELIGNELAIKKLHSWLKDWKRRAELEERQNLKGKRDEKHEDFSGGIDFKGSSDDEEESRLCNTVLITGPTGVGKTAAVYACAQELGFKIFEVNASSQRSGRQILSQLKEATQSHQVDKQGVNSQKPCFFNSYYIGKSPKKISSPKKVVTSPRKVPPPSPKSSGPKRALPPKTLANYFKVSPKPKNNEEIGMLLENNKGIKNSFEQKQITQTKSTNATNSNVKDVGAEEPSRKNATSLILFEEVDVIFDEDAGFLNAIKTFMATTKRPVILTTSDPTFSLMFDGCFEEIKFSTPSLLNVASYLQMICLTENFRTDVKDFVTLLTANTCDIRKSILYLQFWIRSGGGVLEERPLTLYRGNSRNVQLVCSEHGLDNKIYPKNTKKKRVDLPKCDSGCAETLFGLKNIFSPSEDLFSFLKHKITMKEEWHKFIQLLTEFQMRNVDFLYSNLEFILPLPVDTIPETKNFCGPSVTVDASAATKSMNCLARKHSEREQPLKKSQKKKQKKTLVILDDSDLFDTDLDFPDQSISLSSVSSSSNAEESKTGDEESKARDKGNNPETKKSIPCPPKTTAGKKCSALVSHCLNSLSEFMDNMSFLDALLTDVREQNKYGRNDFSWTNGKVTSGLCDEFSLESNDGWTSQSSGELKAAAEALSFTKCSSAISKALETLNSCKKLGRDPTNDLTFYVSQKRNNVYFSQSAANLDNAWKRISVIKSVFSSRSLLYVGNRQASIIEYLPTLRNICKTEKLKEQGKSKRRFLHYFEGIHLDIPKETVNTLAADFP
Sequence of DNA dC->dU-editing enzyme APOBEC-3G (Homo sapiens) (Q9HC16 whole entry, looked up): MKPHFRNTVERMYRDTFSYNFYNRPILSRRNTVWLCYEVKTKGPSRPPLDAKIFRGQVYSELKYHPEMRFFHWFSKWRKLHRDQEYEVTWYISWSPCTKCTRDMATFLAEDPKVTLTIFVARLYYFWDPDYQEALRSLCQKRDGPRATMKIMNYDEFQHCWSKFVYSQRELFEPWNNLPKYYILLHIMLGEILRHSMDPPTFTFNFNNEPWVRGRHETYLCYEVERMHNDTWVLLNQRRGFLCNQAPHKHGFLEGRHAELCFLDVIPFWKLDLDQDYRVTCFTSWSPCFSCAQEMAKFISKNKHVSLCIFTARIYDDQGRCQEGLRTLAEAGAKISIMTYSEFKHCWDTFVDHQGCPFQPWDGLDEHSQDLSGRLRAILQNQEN

Consider `CC(C)N(CCC(C(N)=O)(c1ccccc1)c1ccccn1)C(C)C` (centres undefined), for which the result in assay [1], in [2], in [4], in [5], in [6] and in assay [7] was inactive. Further, the compound was called inactive in assay [8], in assay [9], in assay [10], in [11], in [12] and in [13]. Moreover, the result in [15] and in [16] was inactive. Further, the Potency result in [3] and in assay [14] was “inactive” throughout. The viability change in assay [6] is 0% and 10.1%.
As for `O=C1CN=C(c2ccccc2)c2cc([N+](=O)[O-])ccc2N1`, the outcome in [17] was inactive. Further, the Potency result in assay [14] is “inactive”.
For the compound `CN=C(NC#N)NCCSCc1nc[nH]c1C`, the call in [6] and in assay [13] was inactive. The compound further showed a viability change in assay [6] of 0.983%.
`Clc1ccc2c(c1)C(c1ccccc1)=NCc1nncn1-2`: in assay [17], the compound was called inactive. Moreover, the Potency result in assay [14] was “inactive”.
For the compound `Cc1ccc(Cl)c(Nc2ccccc2C(=O)O)c1Cl`, the call in [13] was inactive.
On to `NNc1ccccc1`, for which the compound was called inactive in assay [17]. In addition, in assay [14], the Potency entry was “inactive”.
Take `Cc1nnc2n1-c1ccc(Cl)cc1C(c1ccccc1Cl)=NC2`: the outcome in assay [17] was inactive. In addition, the Potency result in assay [14] is “inactive”.
`CC(N=C(NC#N)Nc1ccncc1)C(C)(C)C` (centres undefined): the outcome in assay [13] was inactive.
For `CC(C)C[C@H]1C(=O)N2CCC[C@H]2[C@]2(O)O[C@](NC(=O)[C@@H]3C=C4c5cccc6[nH]c(Br)c(c56)C[C@H]4N(C)C3)(C(C)C)C(=O)N12`, the compound was classed as inactive in assay [4] and in assay [13]. In addition, the Potency result in assay [14] was “inactive”.
On to `O=C1Nc2ccc(Cl)cc2C(c2ccccc2Cl)=NC1O` (centres undefined), for which, in assay [17], the compound was called inactive. For the same compound, in assay [14], the Potency result was “inactive”.
Regarding `CN1C(=O)CC(=O)N(c2ccccc2)c2cc(Cl)ccc21`, the result in assay [17] was inactive. The Potency result in [14] was “inactive”.
Take `C[C@]12CC[C@@H]3c4ccc(OC(=O)N(CCCl)CCCl)cc4CC[C@H]3[C@@H]1CC[C@@H]2O`: the outcome in [17] was inactive. In addition, the Potency in assay [14] was 50.1 µM (active).
As to `O=C(N/N=C/c1ccc([N+](=O)[O-])o1)c1cc([N+](=O)[O-])cc([N+](=O)[O-])c1O`, the outcome in assay [17] was inactive. Further, the Potency result in [14] was “inactive”.
With `CN1C(=O)C(O)N=C(c2ccccc2)c2cc(Cl)ccc21` (centres undefined), in assay [17], the compound was called inactive. Further, the Potency result in assay [14] is “inactive”.
As for `CN1C(=O)NC(=O)C(C)(C2=CCCCC2)C1=O` (centres undefined), in assay [17], the call was inactive. The Potency result in assay [14] was “inactive”.
As for `C[C@](N)(Cc1ccc(O)cc1)C(=O)O`, the outcome in assay [13] was inactive.
Turning to `O=C1Nc2ccc(Cl)cc2C(c2ccccc2)=NC1O` (centres undefined), the compound was called inactive in assay [17]. In addition, the Potency result in [14] was “inactive”.
As for `O=C1c2ccccc2C(=O)C1C(=O)C(c1ccccc1)c1ccccc1`, the compound was called inactive in assay [17]. Besides, the Potency in assay [14] is 31.6 µM (active).
With `Cc1nnc2n1-c1ccc(Cl)cc1C(c1ccccc1)=NC2`, the result in assay [17] was inactive. For the same compound, the Potency entry in assay [14] is “inactive”.
In the case of `Nc1ccc([As](=O)(O)O)cc1`, the compound was called inactive in assay [17]. Besides, in assay [14], the Potency entry was “inactive”.
For the compound `CCOP(=S)(OCC)Oc1ccc2c(C)c(Cl)c(=O)oc2c1`, the outcome in assay [17] was inactive. Also, the Potency result in assay [14] is “inactive”.
For `CCCC(C)(COC(N)=O)COC(N)=O`, the call in assay [17] was inactive. Moreover, the Potency result in [14] is “inactive”.
Regarding `CNC(C)(C)Cc1ccccc1`, the compound was classed as inactive in assay [17]. Also, the Potency result in assay [14] is “inactive”.
Consider `Clc1cccc(SC2CCNCC2)n1`, for which the outcome in assay [17] and in assay [18] was inactive. The Potency entry in [14] was “inactive”.
Turning to `NC(=O)c1cc([N+](=O)[O-])cc([N+](=O)[O-])c1`, the call in [17] was inactive. Also, the Potency entry in assay [14] is “inactive”.
As to `COC1CC(=C(c2cccs2)c2cccs2)C[N+](C)(C)C1` (centres undefined), the compound was classed as inactive in assay [17]. Besides, the Potency result in assay [14] was “inactive”.
Regarding `CN1CCC(O)(c2ccc(F)cc2)C(C(=O)c2ccc(F)cc2)C1` (centres undefined), the outcome in assay [17] was inactive. The Potency entry in assay [14] is “inactive”.
Turning to `COC(=O)C(c1ccccc1)C1CCCCN1` (centres undefined), in [17], the outcome was inactive. Besides, the Potency entry in [14] is “inactive”.
Take `Nc1ccccc1C(=O)O`: the result in assay [17] was inactive. Further, the Potency entry in assay [14] is “inactive”.
For `COc1cccc([C@@]2(O)CCCC[C@@H]2CN(C)C)c1`, the call in [17] was inactive. In addition, the Potency result in assay [14] was “inactive”.
With `COc1c2c(cc3c1OCO3)CCN(C)C2`, the compound was classed as inactive in assay [17]. For the same compound, in assay [14], the Potency result is “inactive”.
Take `CN1C(=O)COc2c(C(=O)NC3CN4CCC3CC4)cc(Cl)cc21` (centres undefined): the outcome in assay [17] was inactive. Besides, the Potency entry in assay [14] was “inactive”.
As to `NC(=O)CS(=O)C(c1ccccc1)c1ccccc1` (centres undefined), the outcome in [17] was inactive. In [14], the Potency result was “inactive”.
Turning to `CCCCCCC(=O)CCCCCC/C=C/C[C@@H](O)[C@H](O)[C@@](N)(CO)C(=O)O`, the outcome in assay [17] was inactive. The Potency entry in assay [14] is “inactive”.
As to `C=CCN1C[C@H](C)N([C@H](c2ccc(C(=O)N(CC)CC)cc2)c2cccc(OC)c2)C[C@H]1C`, the compound was called inactive in [17] and in assay [18]. For the same compound, the Potency result in [14] was “inactive”.
As for `CC(=O)N1CCN(c2ccc(OC[C@H]3CO[C@](Cn4ccnc4)(c4ccc(Cl)cc4Cl)O3)cc2)CC1`, the compound was classed as inactive in assay [4] and in [13]. Moreover, the Potency result in assay [14] is “inactive”.
